# Assay results published in PubChem BioAssay AID1508600 (Functional Genomics Laboratory (NCATS/FGL), 2020).
# In all, about 53,000 sequences went through this assay and about 3,700 (7%) were called active. The sample as a whole holds a higher share of actives than the screen did. A number with no mark means an inactive call.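 Rule for the calls: active = gene knockdowns whose robust z-score for IL-1 alpha signal is at least 2 or at most -2, so actives lie on both sides; inactive = the rest.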
# Assay: Components of the Cytosolic LPS Sensing Pathway: Gene Identification via Genome-wide siRNA Screen
# Settings: RAW264.7 macrophages, IL-1a HTRF, actives lie on both sides, screened at 100 nM (by protocol), cells primed 5 h with Pam3CSK4 first
# Excerpt: Non-canonical inflammasome activation by cytosolic LPS is a critical component of the host response to Gram-negative bacterial infection, however we lack a comprehensive understanding of the cellular processes that control this pathway. Here we describe a genome-wide siRNA screen to identify genes regulating the mouse macrophage IL-1 alpha response to cytosolic LPS.
# RAW264.7 cells were maintained in complete DMEM media, comprising DMEM with 4.5 g/L glucose, 10% FBS (Gemini Bio-Products, West Sacramento, CA), 2 mM Glutamine (Lonza) and 20 mM HEPES (Lonza), hereafter complete DMEM.
# The RNAi screen was conducted in 384-well format using the Ambion Silencer Mouse Genome siRNA Library (#4391425), which consists of three unique, nonoverlapping, nonpooled siRNAs for each of 17,000 gene targets. siRNA reagents ([…]) were stamped into 384-well white flat-bottom microplates (Corning, 3570) using a Velocity11 VPrep liquid handling system (Agilent) integrated into a BioCel robotic platform (Agilent) in columns 1-22, leaving columns 23-24 empty for negative (Ambion, Negative control #1) and positive (mouse Casp4) controls, respectively. The median value of each plate's negative control column was used to normalize sample wells, and the positive control was used to assess transfection efficiency and assay performance.
# Lipofectamine RNAiMAX Transfection Reagent ([…]; Invitrogen) was added in […] serum-free, antibiotic-free media to plate wells using a Thermo Scientific Matrix WellMate and Microplate Stacker. Plates were incubated for 45 min at room temperature to allow for the sufficient formation of siRNA-lipid complexes. Cells were seeded at a density of 1x10^4 cells per well in 20 microL media containing 20% (vol/vol) FBS without antibiotics. The final concentration of siRNA in each well was 100 nM. Cells were cultured for 48h at 37 degrees C in 5% CO2 before addition of […] of TLR ligand Pam3CSK4 for 5 hours. The medium was then removed, replaced with […] growth media and cell were transfected with […] of LipidA and TransIT-TKO (Mirus) for 24 hour. At the end of the LipidA treatment, […] of supernatant was transferred to a 384 Greiner Bio-one non-binding low volume plate and […] of IL-1a HTRF reagent (Cisbio, 62MIL1APEH) was added and incubated at room temperature overnight. The plates were read on an EnVision plate reader (PerkinElmer). Cell viability was measured by adding 20ul Cell Titer Glo to the original plate and running a luminescence read on the EnVision. The quantified IL-1a signal for each siRNA gene-targeted well was divided by the median of the negative control wells and multiplied by 100 to achieve a negative control normalized value for each well/siRNA. This normalized value was then used to generate a robust z-score by first taking the log of each value and then by subtracting the median and dividing by the […].
row,Sequence,z-score
1,GGUCUUACGCAAAACGGUCTT against Csf1r,2.86 (active)
2,GGACAAGGCCAAGCUAUAATT against Cntnap2,-1.47
3,GGACAUGAGGACUGUAUCATT against Clec4g,-3.2 (active)
4,CCCGAUGAAGUGUUUUUAGTT against Oosp1,-0.753
5,GGCGAUUUCAACUGAAAAUTT against Jakmip1,0.548
6,CGGUACAAAUGAUUUCUGATT against Pcolce2,2.04 (active)
7,GCCGCUGCACUACAAUUUGTT against Trhde,0.717
8,GGCUACAAAGGAGUUCCUATT against Sgf29,0.516
9,GCCUGCAUUGCAAAUGAAATT against Krtap13-1,-0.257
10,GGCCCACAAGAAGAACAAGTT against Zfp423,1.29
11,GGGACUUGGAUCGAAUGGATT against Apeh,0.326
12,GGUCCUGAAGAAGAUUGCATT against Hmox1,-0.72
13,GCUUCAAGUCAACUUAGUCTT against Hal,1.24
14,UCAUUGAGAAAGGAGAAGATT against Cox17,-0.547
15,GGAGGCUCUACUUUUGUAGTT against Olfr611,-2.16 (active)
16,GGUGUUUGAUAGGUAUCUUTT against Ptpa,-1.12
17,GGUCAUAGCUGGAUUCCUUTT against Olfr1453,-1.47
18,GCCGGAGUGCACAAUCAAATT against Rarres2,0.908
19,GCAGUCUCCAAUUGAGAUUTT against Car13,-0.0313
20,GCUUCCCGCUAUGAGUUCATT against Shisa7,2.24 (active)
21,GGUUUGAUUAUACCUAUCATT against Tenm2,-0.337
22,GGAGAUUAUCACAACUAUUTT against Sash3,0.845
23,GGAUUAUCAGAAGUGUGUCTT against Mrps35,-0.117

row,Sequence,z-score
1,GGUUUGAGGUAACACUAGATT against Vps39,-0.125
2,GGAGCGAAGUGAUGAAUAATT against Prph2,0.0677
3,GGAGGUAUUUACCAAAGAUTT against Acer2,0.453
4,GGUACAUCUUAGAGGCCAATT against Epo,2.66 (active)
5,CCACUAAGGUUUGAAGAAGTT against Nes,1.21
6,GCACUUUGGGUUUAAGUACTT against Ndrg4,3.7 (active)
7,GCUCUCAUUAGCAUUAUCGTT against Gria1,0.21
8,GGACAUGUCGGAUGGCUUCTT against P4ha1,0.212
9,GGAAUGUCUAUCACAAUGGTT against Vmn1r230,1.78
10,CCACCAGAUACAUAUUUGUTT against Gnpnat1,-0.352
11,CCUAAUCCUGAUAAUUCCATT against Niban2,-1.54
12,GGAGGAGAUGAUAAAGAUUTT against Glyr1,-0.987
13,GGACUUGAUUAUCUACACUTT against Stk24,-2.24 (active)
14,GCCACCUAAUUUACAAUCUTT against Ccn3,0.573
15,GGUUUUAAAGCACUUUGUATT against Jazf1,0.288
16,GGCUCAAGGUUUUCUCUACTT against Olfr710,-0.0341
17,GGUGCUGGAUGAAUUUGGGTT against Zp1,-0.416
18,GGAUUCCAAUUUUAUUCCATT against Brca1,1.57
19,GGAGUGUGAUCAAGUUCAUTT against Eya4,2.16 (active)
20,GGCAUUGCUGGACUUUGAATT against Mvp,-1.71
21,GGCCUCAAGUUGCUAUGCCTT against Mlxipl,-0.2
22,GGCAAAGAUGAUGGAAAAATT against Srp68,0.307
23,GGAUUAGAAUGUCAUGUCUTT against Ddx20,-1.28

row,Sequence,z-score
1,GCAUUAGAACAAAGGAUGCTT against Rps19,0.278
2,GCCUGCUUUGGAAAAAUCATT against Akr1c12,0.209
3,GGAAUAUGACUUCAAGAUGTT against Lmnb2,4.28 (active)
4,CCAUAAGUUUGAAGAAUCCTT against Glg1,1.45
5,GCACUCAAGACCUGUAUGATT against Cldn18,0.627
6,CCAUAGGUAUGUUAAUCGATT against Polr1b,-0.426
7,GGAAUCUGCUGAGGUUUAUTT against Cidea,4.08 (active)
8,GGAUGUGGAGUCACUGAUGTT against Ccdc91,-0.863
9,CGAAGCUCAACAGAUUCCUTT against Prl7a2,-0.278
10,GCAGUCUUCCCUCAUCCUUTT against Cox8a,1.74
11,GGUAGAUCAGUAAUAGUUATT against Glrb,0.837
12,GCACCGACCACCAAAUCUATT against Prol1,0.65
13,GGAAGAUACUGUGGUUUAUTT against Agbl3,2.29 (active)
14,GGACUACCACAGCCUCUUCTT against Pxn,0.173
15,GGAAAAUCGGUUAUCAUAATT against Pde7a,-0.684
16,GGAAUCUCACCAAUCCAAATT against Rab14,-0.364
17,GGUGCUGAAUUUGAUCAAGTT against Rpa2,1.83
18,GCCACAACCACCUGAACUUTT against Amigo1,-0.854
19,CCUACAAGCAGAGUACAAUTT against Myo10,1.06
20,GGCUCGAUUACUGAGUACATT against Bnip2,0.884
21,CCCACUAAGGAACAAAUUGTT against Tex24,0.297
22,CCUCGUUAUCCUCAUGGGATT against Alppl2,0.649
